We go through 68 compounds from PubChem BioAssay AID376 (PDSP, 2006).

Screen size: about 2,000 compounds; about 250 (12%) were called active. Rule as the data show it: active = hERG blockade below about -20% or above about 20%; inactive = in between. The sample as a whole holds a higher share of actives than the screen did.

For this assay, the target named is Voltage-gated inwardly rectifying potassium channel KCNH2 (Homo sapiens) (UniProt Q12809). As to the kind of experiment: modulators of KCNH2 ion channel function, cellular (AID 376).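 Also: 0% = buffer alone and 100% = reference blocker.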 The settings on record: hERG-expressing cells, channel activity single-concentration screen; concentration not given here.
Sequence of Voltage-gated inwardly rectifying potassium channel KCNH2 (Homo sapiens) (Q12809 whole entry, looked up): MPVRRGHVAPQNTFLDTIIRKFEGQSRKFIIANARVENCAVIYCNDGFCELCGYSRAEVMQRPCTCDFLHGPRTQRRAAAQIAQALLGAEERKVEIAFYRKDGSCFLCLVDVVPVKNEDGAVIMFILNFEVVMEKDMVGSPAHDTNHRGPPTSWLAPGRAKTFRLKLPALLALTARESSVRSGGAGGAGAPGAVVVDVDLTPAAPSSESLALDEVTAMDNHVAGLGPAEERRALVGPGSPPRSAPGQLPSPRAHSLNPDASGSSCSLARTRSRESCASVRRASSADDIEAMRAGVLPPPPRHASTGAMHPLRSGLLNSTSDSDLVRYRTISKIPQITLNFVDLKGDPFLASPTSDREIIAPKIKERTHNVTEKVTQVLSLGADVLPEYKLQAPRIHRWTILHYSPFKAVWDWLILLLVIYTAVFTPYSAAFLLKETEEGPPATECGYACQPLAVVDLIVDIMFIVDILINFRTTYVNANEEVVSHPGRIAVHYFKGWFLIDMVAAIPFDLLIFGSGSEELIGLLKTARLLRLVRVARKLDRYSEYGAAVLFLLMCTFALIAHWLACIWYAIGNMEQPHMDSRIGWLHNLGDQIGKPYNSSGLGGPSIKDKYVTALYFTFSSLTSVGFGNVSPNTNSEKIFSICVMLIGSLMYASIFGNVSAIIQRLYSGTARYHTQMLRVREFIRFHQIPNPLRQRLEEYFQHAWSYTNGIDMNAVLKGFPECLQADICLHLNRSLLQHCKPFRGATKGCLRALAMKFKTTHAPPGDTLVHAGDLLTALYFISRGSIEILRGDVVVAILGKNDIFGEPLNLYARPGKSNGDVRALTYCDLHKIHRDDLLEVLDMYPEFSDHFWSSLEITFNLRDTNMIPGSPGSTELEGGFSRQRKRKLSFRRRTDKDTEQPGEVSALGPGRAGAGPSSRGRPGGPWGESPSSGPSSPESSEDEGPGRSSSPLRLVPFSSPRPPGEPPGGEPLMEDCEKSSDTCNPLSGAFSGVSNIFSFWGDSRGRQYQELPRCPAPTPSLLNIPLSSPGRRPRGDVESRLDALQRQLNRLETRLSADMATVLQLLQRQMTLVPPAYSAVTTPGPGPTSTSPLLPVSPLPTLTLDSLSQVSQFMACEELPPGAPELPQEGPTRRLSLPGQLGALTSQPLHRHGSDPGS
With `CC(CS(=O)(=O)Cc1ccccc1)C(N)=O` (stereo not drawn), the hERG blockade is 3.43% (inactive). `CC12CCC3c4ccc(OCC(=O)O)cc4CCC3C1CCC2=O` (stereo not drawn): the hERG blockade was -7.52% (inactive). With `CNc1ncnc(Sc2nc(N)nc3nc[nH]c23)c1[N+](=O)[O-]` the figure was -10.6% (inactive); with `CC(C)c1ccccc1S(=O)c1ccccc1C(C)(C)O` (stereo not drawn), -9.35% (inactive). With `CC1(C)N=C(N)N=C(N)N1CCCCc1ccccc1`, the hERG blockade was -14.1% (inactive). Consider `Nc1cccc2nsnc12`, for which the hERG blockade was -4.23% (inactive). As to `Clc1ccc(CSc2ncnc3c2ncn3C2CCCCO2)cc1` (stereo not drawn), the hERG blockade was 24.5% (active). `O=C(c1cc(Br)ccc1O)c1cc(Br)ccc1O`: the hERG blockade was -0.498% (inactive).

For the compound `O=C1CSC(=S)N1N=Cc1ccc(Cl)c([N+](=O)[O-])c1`, the hERG blockade is 8.8% (inactive). With `O=C1c2ccccc2C(=O)N1CCCSc1ccccc1` the figure was 23.2% (active); with `Nc1nc2nc3c(nc2c(=O)[nH]1)CN(c1ccc(C(=O)O)cc1)C3=O`, -6.18% (inactive); with `BrC(c1cccc2ccccc12)c1cccc2ccccc12`, -6.84% (inactive). `CC1(C)OCC(C2OC3OC(C)(C)OC3C2N)O1` (stereo not drawn): the hERG blockade is -5.67% (inactive). The same measure for `CC(=O)n1c(COS(C)(=O)=O)nc2ccccc21`: 4.86% (inactive). Turning to `CSc1ccc2c(c1)N(CCCN(C)C)c1ccccc1S2`, the hERG blockade was 90.6% (active). With `O=C(O)C(CCc1ccccn1)c1ccccc1` (stereo not drawn) the figure was 5.69% (inactive); with `NCOC(=O)Cc1ccc(Br)cc1`, -16.9% (inactive). With `NS(=O)(=O)c1ccc(NC(=O)Nc2cccc3ccccc23)cc1` the figure was 0.23% (inactive); with `CCOC(=O)Cn1c(C(F)(F)F)nc2nc(Cl)c(Cl)nc21`, 13.4% (inactive).

Take `O=C(O)CC(Nc1ccccc1)C(=O)O` (stereo not drawn): the hERG blockade was 12.6% (inactive).

With `C(=Nc1ccc2c(c1)Cc1ccccc1-2)c1ccccn1`, the hERG blockade is -16.5% (inactive). With `COc1ccc(C(Nc2ncccn2)c2cc3c(cc2O)OCO3)cc1` (stereo not drawn) the figure was -20.2% (active). Regarding `CC(CCC(=O)O)(c1cc(Br)c(O)c(Br)c1)c1cc(Br)c(O)c(Br)c1`, the hERG blockade is 5.39% (inactive). For `CC(=NO)c1ccc2cc(Br)c3ccccc3c2c1`, the hERG blockade was 61.6% (active). With `O=C(O)C1CCCN1` (stereo not drawn) the figure was 5.2% (inactive); with `FC(F)(F)c1nc(SCc2ccc(Cl)cc2)n[nH]1`, 4.58% (inactive). `CCCC1c2c(ccc3ccccc23)Oc2ccc3ccccc3c21`: the hERG blockade is 16.8% (inactive). With `CCn1c(CCCc2nc3c([nH]2)c(=O)n(C)c(=O)n3C)nc2c1c(=O)n(C)c(=O)n2C` the figure was 25.2% (active); with `NC(=O)c1nnn(Cc2cc(Cl)c(C(=O)c3ccc(Cl)cc3)c(Cl)c2)c1N`, 17.3% (inactive); with `CC(C)C(C(=O)O)N1C(=O)c2ccccc2C1=O` (stereo not drawn), 5.91% (inactive). The same measure for `N=C(N)c1ccc(N=Nc2c(O)ccc3c2[nH]c2ccccc23)cc1`: -25.6% (active). Take `c1ccc2sc(SCN(C3CCCCC3)C3CCCCC3)nc2c1`: the hERG blockade was 12.7% (inactive).

As for `COc1ccc(NCc2c(O)ccc3ccccc23)cc1`, the hERG blockade is -7.42% (inactive). Consider `Cc1cc(N2CCCCC2)nc2ccc(Cc3ccc4nc(N5CCCCC5)cc(C)c4c3)cc12`, for which the hERG blockade is 81.4% (active). For the compound `ON(CCc1ccccn1)Cc1ccccc1`, the hERG blockade was -7.89% (inactive). For the compound `Nc1ccc(N(S(=O)(=O)c2ccccc2)S(=O)(=O)c2ccccc2)c(Cl)c1`, the hERG blockade is 0.845% (inactive).

For the compound `O=C(O)CCc1nc(-c2ccccc2)c(-c2ccccc2)o1`, the hERG blockade was 1.96% (inactive). As for `O=C1c2ccccc2-c2ccc(NC(=O)C3CCCCC3C(=O)O)cc21` (stereo not drawn), the hERG blockade was 1.13% (inactive). With `S=c1nc[nH]c2c1ncn2Cc1ccco1` the figure was -15.9% (inactive). The same measure for `c1ccc2c(c1)C(=Nc1ccc(N=C3c4ccccc4-c4ccccc43)cc1)c1ccccc1-2`: 6.51% (inactive); for `COc1cc2c3cc1Oc1cc(ccc1O)CC1c4c(cc(OC)c(O)c4Oc4ccc(cc4)CC3[N+](C)(C)CC2)CC[N+]1(C)C` (stereo not drawn): 11.2% (inactive); for `NS(=O)(=O)c1ccc(N=C2C(=O)Nc3ccccc32)cc1`: -20.3% (active). The same measure for `Oc1ccccc1C(Sc1nc2ccccc2s1)Sc1nc2ccccc2s1`: -6.16% (inactive); for `Cn1c(=O)c2c(ncn2CN2CCN(Cn3cnc4c3c(=O)n(C)c(=O)n4C)CC2)n(C)c1=O`: 0.775% (inactive); for `O=C(O)c1cc(-c2ccc(-c3ccc(-c4cc(C(=O)O)c5cc(Cl)ccc5n4)cc3)cc2)nc2ccc(Cl)cc12`: -1.3% (inactive). For `Cn1c(=O)c2[nH]c(CS(=O)(=O)Cc3nc4c([nH]3)c(=O)n(C)c(=O)n4C)nc2n(C)c1=O`, the hERG blockade is -2.72% (inactive). Turning to `O=C(CON1C(=O)c2ccccc2C1=O)c1ccccc1`, the hERG blockade is 13.2% (inactive).

Regarding `CC12CCC(=O)C=C1CCC1C2C(O)CC2(C)C(c3csc(-c4ccccc4)n3)CCC12` (stereo not drawn), the hERG blockade is -6.87% (inactive). The same measure for `NC(C(=O)O)C(O)c1cnc[nH]1` (stereo not drawn): 2.25% (inactive); for `Cc1nnc(S(=O)(=O)c2ccc(N=Nc3c(N)nc(N)nc3N)cc2)s1`: -0.733% (inactive); for `Nc1ncnc2nn(C3OC(CO)C(O)C3O)nc12` (stereo not drawn): 13.3% (inactive). With `Nc1nc(C(=O)O)c(N=Nc2ccccc2)c(=O)[nH]1` the figure was 33.3% (active).

With `COC(=O)c1cc(-c2ccc3ccccc3c2)[nH]c(=O)c1C#N`, the hERG blockade is 2.57% (inactive).

In the case of `NCC(=O)Nc1ccccc1`, the hERG blockade is 5.81% (inactive). As to `O=S(=O)(O)c1cc(N=[N+]([O-])c2cc(S(=O)(=O)O)c3ccccc3c2)cc2ccccc12`, the hERG blockade was 20.3% (active).

Regarding `CC1Oc2ccc(C(=O)CC(C(=O)O)c3ccc4c(c3)OCO4)cc2O1` (stereo not drawn), the hERG blockade is -27.6% (active). For `O=C(O)c1cccc2cccc(-c3cccc4cccc(C(=O)O)c34)c12`, the hERG blockade was -6.19% (inactive).

As to `Cc1ccc(S(=O)(=O)NCc2cccc([N+](=O)[O-])c2)cc1`, the hERG blockade is 14.6% (inactive).

With `O=C(O)C(Sc1ccc(Cl)cc1)Sc1ccc(Cl)cc1`, the hERG blockade was -7.17% (inactive). On to `CC(C(=O)O)C(=Cc1ccc2c(c1)OCO2)C(=O)O` (stereo not drawn), for which the hERG blockade was 0.849% (inactive).

For the compound `CC(=NNC1=NCCN1)c1cn(C2=NCCN2)nc1C`, the hERG blockade was 48.8% (active). The same measure for `CC(=O)C=NCC(=O)O`: -0.567% (inactive); for `O=C1C=C(Nc2nc(C(=O)O)cc(=O)[nH]2)c2ccccc2C1=O`: 2.16% (inactive); for `O=C(O)CCCc1ccc2ccc3ccccc3c2c1`: 8.7% (inactive). Turning to `Nc1ccccc1N=Nc1c(S(=O)(=O)O)cc2cc(S(=O)(=O)O)cc(O)c2c1O`, the hERG blockade was 21.5% (active).

As to `Nc1ccn(C2OC(CO)C3[O][Sn]([c]4ccccc4)([c]4ccccc4)[O]C32)c(=O)n1` (stereo not drawn), the hERG blockade was 9.47% (inactive).

For the compound `C=C(C)COc1ccc2c(c1)CCC1C2CCC2(C)C(=O)C(=NO)CC12` (stereo not drawn), the hERG blockade is 0.877% (inactive). As for `CC1CCCC2(CC[N+](C)(CCC[N+](C)(C)C)CC2)C1` (stereo not drawn), the hERG blockade is 17.8% (inactive).
